Test [1] concerns the target Lysosomal acid glucosylceramidase (Homo sapiens) (UniProt P04062). The test is described as follows: Glucocerebrosidase-p2 (AID 348; in the data active = potency below about 10 µM; note: potency is the fitted concentration of half-maximal effect). The following applies: purified GBA, blue fluorogenic substrate, 40 min. In short, it runs like this: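 Normal human glucocerebrosidase (0.2 nM) with blue fluorogenic substrate (80 uM final) in citrate/phosphate pH 5.9 with 10mM sodium taurocholate, 0.01% tween-20; 40 min RT, NaOH/glycine stop; fluorescence Ex 365/Em 440; AC50 from a titration from 0.6 nM upwards.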

Test [2] is described as follows: AP1 Signaling Pathway (AID 357; active = well fitted curve in either direction with a large enough effect, not every such curve was filed as active; note: % is set by controls: 0 for no effect and ±100 for the full control effect). The following applies: ME-180 AP-1-bla reporter, EGF-induced, beta-lactamase ratio, 5 h; at 7.69 µM (top of the series) unless noted. In outline: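 Read-out was the 460nm/530nm emission ratio (excitation 405nm) after CCF4 loading for 2.5 hours at room temperature. Cells carried an AP-1-driven beta-lactamase reporter, were stimulated with EC50 EGF plus compound for 5 hours, and AC50 values came from titrations.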

Test [3] concerns the target Cytochrome P450 1A2 (Homo sapiens) (UniProt P05177). The test is described as follows: p450-cyp1a2 (AID 410; calls by dose curve; note: potency is the fitted concentration of half-maximal effect). The following applies: recombinant CYP1A2, luciferin-ME demethylation, luminescence; series mostly up to 57 µM. In short, it runs like this:
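Luminescent demethylation readout: Luciferin-ME (100uM, equal to Km) turned over by 20nM CYP1A2 for 60 min at room temperature after NADPH regeneration addition, following 10 min compound preincubation. Normalization used 57 uM furafylline as full inhibition.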

Test [4] can be described thus: NFAT Signaling Pathway (AID 444; active = well fitted curve in either direction with a large enough effect, not every such curve was filed as active;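 note: carbachol stimulus at about its EC50 of 1 µM final; % is set by controls: 0 for no effect and ±100 for the full control effect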). The following applies: Jurkat NFAT-bla M1, carbachol, beta-lactamase ratio, 5 h; at 7.69 µM (top of the series) unless noted. In outline:
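Jurkat cells carrying an NFAT-driven β-lactamase reporter and co-transfected muscarinic M1 receptor were treated with compound plus carbachol (1 uM final, an EC50 level) for 5 h at 37 °C. CCF4 loading followed for 1 h at RT; 460/530 nm ratio gave %activity.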

Test [5] can be described thus: Stat Signaling Pathway (AID 446; active = well fitted curve in either direction with a large enough effect, not every such curve was filed as active;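 note: ME-180 cervical cancer cells given 40 pM IL-6 alongside compound; SIE-controlled beta-lactamase reporter measured as 460/530 nm FRET emission ratio; % is set by controls: 0 for no effect and ±100 for the full control effect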). The following applies: ME-180 (cervical carcinoma) SIE beta-lactamase reporter, IL-6 stimulated, 5 h; at 7.69 µM (top of the series) unless noted. In short, it runs like this:
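Overnight-plated ME-180 cells bearing a STAT Inducible Element beta-lactamase reporter; 5 h co-exposure to compound and 40 pM IL-6; values normalized to 300 pM IL-6 and 125 nM JAK inhibitor controls.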

Test [6] has as its target Glucocorticoid receptor (Homo sapiens) (UniProt P04150). The test is described as follows: GR-GFP Redistribution (AID 450;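 active = compounds whose dose series gives a full or clear partial fitted curve of increased nuclear translocation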; note: potency is the fitted concentration of half-maximal effect). The following applies: U2OS GR-GFP nuclear translocation, laser cytometry, 2 h.
For test [7] the target is unchanged. The test is described as follows: GR-EFC Redistribution (AID 451; calls by dose curve; note: potency is the fitted concentration of half-maximal effect). The following applies: CHO-K1 GR-EFC translocation, beta-gal luminescence, 2 h. In short, it runs like this:
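CHO-K1 cells stably expressing nuclear-localized β-gal enzyme acceptor and GR fused C-terminally to the enzyme donor fragment; ligand-driven nuclear translocation restores β-gal by complementation. Compounds titrated up to 46 uM final, 2 h at 37 °C; luminescence read.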

Test [8] addresses Mitogen-activated protein kinase 10 (Mus musculus) (UniProt Q61831). The test is described as follows: JNK3 AlphaScreen Assay (AID 530; active = well fitted curve in either direction with a large enough effect, not every such curve was filed as active;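 note: kinase came from lysate of stimulated human HepG2 cells; signal reports phosphorylation of biotinylated GST-cJun 1-79 at Ser73 with 10 µM ATP; % is set by controls: 0 for no effect and ±100 for the full control effect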). To be noted: JNK3 lysate, c-Jun phosphorylation; series mostly up to 57.1 µM. In outline:
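Phosphorylation of biotinylated GST-cJun(1-79) at Ser73 is measured by AlphaScreen proximity luminescence. Enzyme is JNK3 in HepG2 lysates activated with interleukin-1beta and tumor necrosis factor alpha; ATP is 10 uM final.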
In general terms: In Alpha technology, singlet oxygen from a donor bead excites a nearby acceptor bead.

In test [9] the target is 3',5'-cyclic-AMP phosphodiesterase 4B (Homo sapiens) (UniProt Q07343). The test is described as follows: qHTS Assay for Inhibitors of PDE-IV (AID 607; active = well fitted activation curve with a large enough effect in the main read-out, with a control signal flat, not every such curve was filed as active; note: % of control where 0% means no effect). The following applies: HEK293 ACTOne CNG channel cells, membrane potential fluorescence; series mostly up to 22.9 µM. In outline:
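Live HEK293 cells with a modified cyclic nucleotide-gated (CNG) channel report intracellular cAMP via membrane-potential dye fluorescence (ex 535/em 590 nm). Endogenous PDE-IV was targeted. Compounds were tested at up to 22.9 uM final; RO 20-1724 100 uM served as control.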
A general note: In qHTS, concentration-response curves come from the screen itself.

A short description of test [10]: qHTS Assay for Lipid Storage Modulators (AID 1519; calls by dose curve). The following applies: Drosophila S3 cells, BODIPY lipid droplet/cell ratio, laser cytometry, cells loaded with oleic acid; for activity change, negative = inhibition: at 57.5 µM (top of the series). In short, it runs like this: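 Cells seeded at 5,000 per well were treated with compounds over a concentration series and loaded with oleic acid (400 uM, as added). Lipid droplet fluorescence (488 nm excitation, 500-530 nm channel) was read by laser-scanning cytometry and normalized to 20 uM Triacsin C.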

In test [11] the target is Dual specificity protein kinase CLK4 (Homo sapiens) (UniProt Q9HAZ1). The test is described as follows: qHTS Assay for Inhibitors of CDC-like Kinase 4 (ADP-FP Assay) (AID 1795).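 Note: recombinant human CLK4 phosphorylating RS repeat peptide at 1 µM ATP; % is set by controls: 0 for no effect and ±100 for the full control effect; nearly all actives have a fitted effect of over 60% in size.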 To be noted: Transcreener ADP fluorescence polarization; series mostly up to 50 µM. In short, it runs like this: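 Inhibition of ADP formation by 6.25 nM Clk4 is measured using 1 uM ATP and 100 uM RS repeat peptide over one hour. Produced ADP displaces a fluorescent tracer from antibody, lowering polarization.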

Test [12] has as its target Ubiquitin carboxyl-terminal hydrolase 1 (Homo sapiens) (UniProt O94782). The test is described as follows: Inhibitors of USP1/UAF1: Pilot qHTS (AID 504865).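 Note: rhodamine fluorescence freed from ubiquitin-rhodamine substrate followed over time; top concentration of the series differs between compounds; % is set by controls: 0 for no effect and ±100 for the full control effect; nearly all actives have a fitted effect of over 35% in size.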 The following applies: purified USP1/UAF1, Ub-rhodamine cleavage fluorescence; series mostly up to 54.9 µM. In outline: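 Kinetic fluorescence assay: 1nM USP1/UAF1, 15 min compound preincubation, then 150nM Ub-Rho; 480/540 nm.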

The nature of test [13]: Primary qHTS for small molecule stabilizers of the endoplasmic reticulum resident proteome: Secreted ER Calcium Modulated Protein (SERCaMP) assay (AID 1508630). Note: % is set by controls: 0 for no effect and ±100 for the full control effect. The following applies: SH-SY5Y GLuc-SERCaMP (Gaussia luciferase released on ER calcium loss) secretion, thapsigargin, luminescence; series mostly up to 38.4 µM. In short, it runs like this: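 The SH-SY5Y reporter protocol was run at 3 concentrations up to 38.3 uM (primary) or 11 concentrations (follow-up): 16 h compound, 100 nM thapsigargin for 4 h, then extracellular luciferase luminescence.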

In test [14] the target is Cytochrome P450 3A4 (Homo sapiens) (UniProt P08684). The test is described as follows: qHTS Assay for Activators of Cytochrome P450 3A4 (AID 885). Note: nearly all actives have a fitted effect of over 65% in size. The following applies: recombinant CYP3A4, Luciferin-PPXE luminescence, 60 min; series mostly up to 57.1 µM. In outline: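 Using 20nM recombinant human CYP3A4 in potassium phosphate (200mM), substrate Luciferin-PPXE at 25uM, luminescent luciferin detection followed a 60-min RT NADPH reaction; data scaled to 57 uM ketoconazole.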

The target in test [15] is Dual specificity protein kinase CLK4 (Homo sapiens) (UniProt Q9HAZ1). The test is described as follows: qHTS Assay for Inhibitors of CDC-like Kinase 4 (ADP-Glo Assay) (AID 1771). Note: % is set by controls: 0 for no effect and ±100 for the full control effect; nearly all actives have a fitted effect of over 70% in size. To be noted: recombinant CLK4, ADP-Glo luminescence; series mostly up to 80 µM. In short, it runs like this: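 ADP production was read by ADP-Glo luminescence after residual ATP depletion, following 1 h room-temperature reaction of 25 nM Clk4, 1 uM ATP and 100 uM RS peptide with MgCl2, EGTA, DTT and Triton X-100.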

In test [16] the target is Cytochrome P450 2C19 (Homo sapiens) (UniProt P33261). The test is described as follows: qHTS Assay for Inhibitors and Substrates of Cytochrome P450 2C19 (AID 899). Note: % is set by controls: 0 for no effect and ±100 for the full control effect; nearly all actives have a fitted effect of over 60% in size. The following applies: recombinant CYP2C19, luciferin-H EGE luminescence; series mostly up to 57.1 µM. In short, it runs like this: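 In 50mM KPO4, the reaction held 5nM enzyme and KM-level (10uM) Luciferin-H EGE; it ran 60 min at 37C after NADPH regeneration and a 10 min compound preincubation. Luminescence values were scaled to 57uM ketoconazole as complete inhibition.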

The mark [17] stands for this setting: measured here: cell count channel max response.
Setting [18] is: measured here: lipid channel max response.

Inconclusive results are not listed. Calls of active or inactive are those of the source. Unless noted, calls come from the whole dose curve; as a rule, active = well fitted curve in the direction sought with a large enough effect; inconclusive = small, poorly fitted or top-dose-only effect, or another doubt; inactive = no such curve, though single readings can be large; an effect the other way counts as inactive or inconclusive.

3',5'-cyclic-AMP phosphodiesterase 4B (Homo sapiens), sequence (Q07343 whole entry, looked up): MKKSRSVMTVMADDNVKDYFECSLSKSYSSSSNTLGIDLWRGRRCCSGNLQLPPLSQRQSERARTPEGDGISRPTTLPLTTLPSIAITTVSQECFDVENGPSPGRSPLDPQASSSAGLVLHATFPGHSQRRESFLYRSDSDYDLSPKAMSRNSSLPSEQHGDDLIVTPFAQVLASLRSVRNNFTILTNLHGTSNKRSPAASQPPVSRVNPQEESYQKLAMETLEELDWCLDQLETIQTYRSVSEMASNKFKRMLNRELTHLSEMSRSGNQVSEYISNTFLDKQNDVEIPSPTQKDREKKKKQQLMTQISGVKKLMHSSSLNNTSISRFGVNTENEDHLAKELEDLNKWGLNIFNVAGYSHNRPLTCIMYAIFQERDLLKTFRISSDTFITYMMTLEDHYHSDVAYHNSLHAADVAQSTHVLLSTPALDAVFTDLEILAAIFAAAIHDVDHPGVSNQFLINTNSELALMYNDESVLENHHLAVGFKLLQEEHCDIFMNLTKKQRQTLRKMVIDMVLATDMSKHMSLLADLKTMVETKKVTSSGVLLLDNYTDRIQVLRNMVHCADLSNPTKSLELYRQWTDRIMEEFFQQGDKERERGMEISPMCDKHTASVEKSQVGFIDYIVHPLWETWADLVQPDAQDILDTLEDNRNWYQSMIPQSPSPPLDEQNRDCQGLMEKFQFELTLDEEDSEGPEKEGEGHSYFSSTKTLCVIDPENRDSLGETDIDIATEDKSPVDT
Lysosomal acid glucosylceramidase (Homo sapiens), sequence (P04062 whole entry, looked up): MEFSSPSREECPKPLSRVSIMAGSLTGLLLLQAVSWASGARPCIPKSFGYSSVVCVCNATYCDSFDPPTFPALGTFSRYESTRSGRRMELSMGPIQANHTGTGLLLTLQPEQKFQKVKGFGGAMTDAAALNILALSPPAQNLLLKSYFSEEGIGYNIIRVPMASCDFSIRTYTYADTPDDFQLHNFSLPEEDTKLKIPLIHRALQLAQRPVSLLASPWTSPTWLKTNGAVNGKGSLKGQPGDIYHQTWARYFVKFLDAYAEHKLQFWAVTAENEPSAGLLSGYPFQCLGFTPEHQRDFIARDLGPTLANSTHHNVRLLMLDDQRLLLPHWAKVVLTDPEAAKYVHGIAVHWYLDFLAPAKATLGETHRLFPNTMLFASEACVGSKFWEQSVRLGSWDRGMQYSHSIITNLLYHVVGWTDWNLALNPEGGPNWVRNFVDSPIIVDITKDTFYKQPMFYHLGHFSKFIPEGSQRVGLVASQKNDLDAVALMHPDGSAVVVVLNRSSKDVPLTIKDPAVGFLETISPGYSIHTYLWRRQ
Glucocorticoid receptor (Homo sapiens), sequence (P04150 whole entry, looked up): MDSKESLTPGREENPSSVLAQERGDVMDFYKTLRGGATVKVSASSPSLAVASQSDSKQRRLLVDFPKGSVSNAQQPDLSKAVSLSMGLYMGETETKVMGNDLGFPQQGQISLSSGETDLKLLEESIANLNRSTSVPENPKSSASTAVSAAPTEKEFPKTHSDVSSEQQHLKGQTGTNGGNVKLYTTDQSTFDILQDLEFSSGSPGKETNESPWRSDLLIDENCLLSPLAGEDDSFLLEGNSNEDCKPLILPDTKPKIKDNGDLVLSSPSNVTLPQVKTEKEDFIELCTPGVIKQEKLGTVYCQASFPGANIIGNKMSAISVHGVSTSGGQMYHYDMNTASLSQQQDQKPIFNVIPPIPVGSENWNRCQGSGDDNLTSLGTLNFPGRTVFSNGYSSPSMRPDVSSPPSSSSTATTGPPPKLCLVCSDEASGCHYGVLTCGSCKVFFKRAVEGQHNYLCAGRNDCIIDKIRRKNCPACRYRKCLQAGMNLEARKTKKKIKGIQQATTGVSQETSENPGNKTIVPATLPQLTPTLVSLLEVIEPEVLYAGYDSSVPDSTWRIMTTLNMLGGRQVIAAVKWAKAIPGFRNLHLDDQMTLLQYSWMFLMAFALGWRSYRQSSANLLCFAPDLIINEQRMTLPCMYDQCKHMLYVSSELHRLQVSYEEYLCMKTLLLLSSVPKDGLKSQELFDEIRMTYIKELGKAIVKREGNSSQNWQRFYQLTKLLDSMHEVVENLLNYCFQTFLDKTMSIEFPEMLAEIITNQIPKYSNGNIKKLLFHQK
Ubiquitin carboxyl-terminal hydrolase 1 (Homo sapiens), sequence (O94782 whole entry, looked up): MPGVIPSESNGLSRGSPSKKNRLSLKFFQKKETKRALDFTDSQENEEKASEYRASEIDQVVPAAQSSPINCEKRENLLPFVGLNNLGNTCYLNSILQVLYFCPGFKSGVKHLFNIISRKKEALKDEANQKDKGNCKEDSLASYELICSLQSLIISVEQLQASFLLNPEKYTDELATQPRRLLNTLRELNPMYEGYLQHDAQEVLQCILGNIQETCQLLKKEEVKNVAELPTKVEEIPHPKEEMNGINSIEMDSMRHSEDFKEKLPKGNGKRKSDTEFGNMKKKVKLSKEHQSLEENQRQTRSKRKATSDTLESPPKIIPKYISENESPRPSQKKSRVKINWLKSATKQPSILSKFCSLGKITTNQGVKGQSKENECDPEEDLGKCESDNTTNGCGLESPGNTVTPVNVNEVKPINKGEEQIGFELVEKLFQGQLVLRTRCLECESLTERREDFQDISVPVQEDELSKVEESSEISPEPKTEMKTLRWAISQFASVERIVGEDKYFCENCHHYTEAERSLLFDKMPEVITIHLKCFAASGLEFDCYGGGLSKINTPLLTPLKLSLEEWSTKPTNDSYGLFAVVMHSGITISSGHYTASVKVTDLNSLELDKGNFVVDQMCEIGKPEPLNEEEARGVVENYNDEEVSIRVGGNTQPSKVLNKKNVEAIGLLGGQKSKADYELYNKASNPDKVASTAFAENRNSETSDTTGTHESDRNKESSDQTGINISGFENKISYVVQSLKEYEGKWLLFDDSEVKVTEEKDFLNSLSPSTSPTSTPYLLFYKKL
Cytochrome P450 1A2 (Homo sapiens), sequence (P05177 whole entry, looked up): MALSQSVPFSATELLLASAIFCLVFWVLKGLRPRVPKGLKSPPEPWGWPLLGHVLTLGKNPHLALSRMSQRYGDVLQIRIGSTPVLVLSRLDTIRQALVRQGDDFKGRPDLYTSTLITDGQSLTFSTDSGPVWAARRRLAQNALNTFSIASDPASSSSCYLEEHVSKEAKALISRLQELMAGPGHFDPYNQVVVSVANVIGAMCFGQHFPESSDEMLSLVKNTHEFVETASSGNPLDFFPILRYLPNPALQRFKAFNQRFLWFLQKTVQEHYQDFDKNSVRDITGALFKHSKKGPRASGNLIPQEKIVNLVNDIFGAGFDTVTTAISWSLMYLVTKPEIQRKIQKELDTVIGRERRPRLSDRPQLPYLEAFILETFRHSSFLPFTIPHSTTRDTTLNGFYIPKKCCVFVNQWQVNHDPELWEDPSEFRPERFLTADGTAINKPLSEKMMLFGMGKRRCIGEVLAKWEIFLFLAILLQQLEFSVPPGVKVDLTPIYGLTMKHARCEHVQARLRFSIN
Dual specificity protein kinase CLK4 (Homo sapiens), sequence (Q9HAZ1 whole entry, looked up): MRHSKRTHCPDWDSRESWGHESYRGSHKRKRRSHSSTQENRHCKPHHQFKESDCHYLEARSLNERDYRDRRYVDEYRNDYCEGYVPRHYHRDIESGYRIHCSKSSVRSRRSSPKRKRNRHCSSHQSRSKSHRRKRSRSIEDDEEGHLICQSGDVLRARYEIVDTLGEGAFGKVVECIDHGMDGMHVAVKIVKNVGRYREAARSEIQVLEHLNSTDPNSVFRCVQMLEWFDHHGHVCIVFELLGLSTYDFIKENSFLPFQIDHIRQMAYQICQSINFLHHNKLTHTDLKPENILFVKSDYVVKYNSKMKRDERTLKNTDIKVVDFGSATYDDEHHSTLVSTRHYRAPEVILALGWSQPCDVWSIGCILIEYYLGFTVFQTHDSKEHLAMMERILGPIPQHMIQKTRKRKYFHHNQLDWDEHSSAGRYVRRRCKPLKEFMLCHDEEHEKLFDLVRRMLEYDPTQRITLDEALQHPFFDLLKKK
Cytochrome P450 3A4 (Homo sapiens), sequence (P08684 whole entry, looked up): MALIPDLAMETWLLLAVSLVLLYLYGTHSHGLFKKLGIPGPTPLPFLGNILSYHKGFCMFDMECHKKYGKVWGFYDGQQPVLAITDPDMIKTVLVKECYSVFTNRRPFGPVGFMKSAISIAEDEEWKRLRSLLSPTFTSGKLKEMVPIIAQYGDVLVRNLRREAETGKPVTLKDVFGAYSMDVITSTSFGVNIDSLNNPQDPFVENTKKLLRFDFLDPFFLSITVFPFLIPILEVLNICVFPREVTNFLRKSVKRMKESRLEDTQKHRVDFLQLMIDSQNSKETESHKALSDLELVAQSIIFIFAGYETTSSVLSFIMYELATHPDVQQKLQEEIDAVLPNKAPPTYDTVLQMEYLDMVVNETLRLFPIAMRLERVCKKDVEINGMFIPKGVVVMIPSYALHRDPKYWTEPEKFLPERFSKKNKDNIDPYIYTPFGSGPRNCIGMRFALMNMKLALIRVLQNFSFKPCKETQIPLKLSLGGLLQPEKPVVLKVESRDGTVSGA
Cytochrome P450 2C19 (Homo sapiens), sequence (P33261 whole entry, looked up): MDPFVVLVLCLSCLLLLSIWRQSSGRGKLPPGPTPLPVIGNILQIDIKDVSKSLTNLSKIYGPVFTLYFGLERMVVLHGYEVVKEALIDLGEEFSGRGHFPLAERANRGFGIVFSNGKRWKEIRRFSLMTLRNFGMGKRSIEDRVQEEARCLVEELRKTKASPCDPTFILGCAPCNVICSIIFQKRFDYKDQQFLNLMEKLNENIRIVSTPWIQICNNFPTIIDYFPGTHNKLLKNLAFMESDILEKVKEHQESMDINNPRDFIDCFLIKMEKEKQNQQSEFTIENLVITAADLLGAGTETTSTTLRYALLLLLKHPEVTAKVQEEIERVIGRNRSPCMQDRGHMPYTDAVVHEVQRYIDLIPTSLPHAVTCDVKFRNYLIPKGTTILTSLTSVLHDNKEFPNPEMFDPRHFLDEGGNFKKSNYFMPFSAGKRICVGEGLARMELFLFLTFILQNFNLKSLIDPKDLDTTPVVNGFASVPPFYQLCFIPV

As for `O=c1cnc2cnc(N3CCOCC3)nc2n1C1CC1`, the Potency in test [1] was > 11.4 µM (inactive); in test [3], 6.31 µM (active); in test [6] it was > 9.22 µM (inactive); in test [7], > 46 µM (inactive). The activity change, negative = inhibition was 18.1% (inactive) in test [2], -1.07% (inactive) in test [4] and 1.43% (inactive) in test [10]. Moreover, the activity, negative = inhibition in [5] was -6.14% (inactive). For the same compound, the result in test [8] was inactive. In addition, the Potency result in test [9], in [11], in test [12] and in test [13] was “inactive” throughout. Further, the max response amounted to 8.4% in test [10] (setting [17]) and 8.8% in test [10] (setting [18]).
On to `COCCn1c(=O)c(-c2cccc(C#N)c2)nc2cnc(Oc3ccccc3)nc21`, for which the Potency is > 11.4 µM (inactive) in [1], 15.8 µM (active) in test [3], > 9.22 µM (inactive) in test [6] and > 46 µM (inactive) in test [7]. Moreover, the values for the activity change, negative = inhibition in [2], in [4] and in [10] were -13% (inactive), 2.72% (inactive) and -5.58% (inactive), respectively. Also, in test [5], the activity, negative = inhibition is -11.3% (inactive). In test [8], the compound was called inactive. For the same compound, the Potency result in test [9], in test [14], in [15], in test [11], in test [12] and in test [13] was “inactive” throughout. In addition, the results for the max response in [10] (setting [17]) and in test [10] (setting [18]) were -1.86% and -8.56%, respectively.
Consider `CN(C)C(=O)c1ccc(-c2nc(NC3CCNCC3)c3ccccc3n2)cc1`, for which the Potency was > 11.4 µM (inactive) in test [1], 20 µM (active) in [3], > 46 µM (inactive) in test [6] and > 46 µM (inactive) in test [7]. Also, the activity change, negative = inhibition in test [2] is 7.64% (inactive); in [4], 12.4% (inactive); in test [10], 4.99% (inactive). In test [5], the activity, negative = inhibition is 11.2% (inactive). Besides, in [8], the outcome was inactive. Further, the Potency entry in test [9], in [11], in [12] and in [13] was “inactive” each time. In addition, the max response in test [10] (setting [17]) is 14.8%; in test [10] (setting [18]) it was 18.3%.
With `CN1CCN(c2ncc3ncc(=O)n(CCC#N)c3n2)CC1`, the Potency in test [1] is > 11.4 µM (inactive); in test [3], 31.6 µM (active); in test [6] it was > 9.22 µM (inactive); in [7] it was > 46 µM (inactive). In addition, the activity change, negative = inhibition in test [2] was -10.2% (inactive); in test [4], -4.67% (inactive); in test [10], 6.98% (inactive). The activity, negative = inhibition in test [5] was -3.39% (inactive). In addition, in test [8], the call was inactive. Further, the Potency entry in [9], in test [16], in test [15], in [12] and in [13] was “inactive” throughout. The max response in test [10] (setting [17]) turned out to be 9.3%; in test [10] (setting [18]) it was 10.7%.
With `CN(C)Cc1ccccc1-c1cc(N(C)Cc2ccco2)ncn1`, the Potency in test [1] is > 11.4 µM (inactive); in [3], 15.8 µM (active); in test [6] it was > 46 µM (inactive); in test [7], > 46 µM (inactive). For the same compound, the activity change, negative = inhibition was 4.53% (inactive) in [2] and 5.32% (inactive) in test [10]. Moreover, in test [5], the activity, negative = inhibition is -3.48% (inactive). Further, in test [8], the compound was classed as inactive. For the same compound, the Potency result in test [9], in test [14], in test [15], in [12] and in test [13] was “inactive” throughout. Besides, the max response in test [10] (setting [17]) came to 19.9%; in [10] (setting [18]), 23.3%.

These data come from PubChem BioAssay (NCATS).
